PfHsp90 yeast 2 – growth inhibition of PfHsp90-expressing yeast, primary screen, antimalarial PfHsp90 inhibitor project, S. cerevisiae, BacTiter-Glo luminescence, single point, set 2; BacTiter-Glo ATP, 48 h; yeast lacking PDR1 and PDR3 efflux regulators; inhibition, % at 9.4 µM; 0.32% of 310,000 active; AID 504621, 2011;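 active = every replicate shows inhibition above about 80%, whatever the replicate mean, limit read from the data; inconclusive = mean inhibition reaches the set limit but some replicate falls short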;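 also: 0% = DMSO neutral controls and 100% = 20 µM radicicol positive controls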
TIM10 inh – growth inhibitors of isogenic TIM10 control yeast, primary screen, counter-screen for tim10-1 yeast inhibitor project, luminescence, uHTS | S. cerevisiae TIM10 strain growth, BacTiter-Glo luminescence, 24 h | inhibition, % at 10 µM | 1.4% of 330,000 active;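 active = inhibition of 40% or more at the single tested concentration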;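 also: wild-type TIM10 isogenic control strain grown at permissive 25 °C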
tim10-1 inh – growth inhibitors of tim10-1 mutant yeast, primary screen, luminescence, uHTS | S. cerevisiae tim10-1 ts strain growth, BacTiter-Glo, 24 h | AID 463190, 2010 | 2.2% of 330,000 active | inhibition, % at 20 µM;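 active = inhibition of at least 40%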;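 also: mutant grown at 25 °C; 0% = DMSO wells with yeast and 100% = wells holding no yeast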
NALP3 yeast inh – NALP3 inflammasome inhibitors in reconstituted yeast, primary screen, luminescence, uHTS; Yeast reconstituted NLRP3/ASC/caspase-1, beta-gal luminescence, 24 h; inhibition, % at 10 µM; 0.39% of 330,000 active; AID 2825, 2010;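 active = inhibition of 50% or more; inactive = inhibition below 50%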;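 also: plate controls were induced DMSO wells for no effect and uninduced yeast grown without galactose for full effect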
tim23-1 inh – growth inhibitors of tim23-1 mutant yeast, primary screen, luminescence, uHTS; inhibition, % at 20 µM; AID 463212, 2010; 1.3% of 330,000 active; S. cerevisiae tim23-1 growth, BacTiter-Glo luminescence, 24 h;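 active = growth inhibition of the mutant yeast at or above 50%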;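 also: temperature-sensitive mutant grown at 25 °C; plate controls were DMSO-treated mutant yeast for no effect and medium wells lacking yeast for full effect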
SKKanGAS inh – S. pyogenes SKKanGAS growth inhibitors in kanamycin, primary screen, streptokinase expression inhibitor project, SKKanGAS strain, BacTiter-Glo luminescence. 6 h. inhibition, % at 7.5 µM. 1.3% of 300,000 active;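 active = mean replicate score, as percent of positive control median, at least 50; inconclusive = mean below 50 but one replicate at or above 50; inactive = mean and every replicate below 50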;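 also: strain carries kanamycin resistance gene driven by streptokinase promoter and grows in 40 µg/ml kanamycin; loss of luminescence reflects streptokinase promoter inhibition or plain growth inhibition; 0% = median of DMSO wells and 100% = positive control at its reference dose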
tim10-1 conf – growth inhibitors of tim10-1 mutant yeast, confirmation, single concentration, luminescence, S. cerevisiae; shares compounds with tim10-1 inh; S. cerevisiae tim10-1 ts strain growth, BacTiter-Glo, 24 h; inhibition, % at 20 µM; 56% of 7,400 active; AID 463213, 2010;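 active = inhibition of yeast growth at or above a set limit in either of two repeat tests at 20 µM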;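 also: tim10-1 mutant grown at permissive 25 °C to find synthetic lethal compounds; 0% = DMSO yeast wells and 100% = medium wells without yeast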
TIM10 conf – growth inhibitors of wild-type TIM10 yeast, confirmation, counter-screen for tim10-1 synthetic lethality project, single concentration, luminescence, S. cerevisiae | shares compounds with TIM10 inh | S. cerevisiae tim10 strain growth, BacTiter-Glo luminescence, 24 h | inhibition, % at 10 µM | 63% of 4,600 active;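 active = inhibition of yeast growth at or above a set limit in either of two replicates at 10 µM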;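 also: this counterscreen used the strain with wild-type TIM10; 0% = yeast with DMSO and 100% = medium wells lacking yeast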
tim23-1 confirm – tim23-1 mutant yeast growth inhibitors, confirmation, luminescence, single concentration | shares compounds with tim23-1 inh | S. cerevisiae tim23-1 growth, BacTiter-Glo luminescence, 24 h | inhibition, % at 20 µM | 83% of 4,400 active;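 active = inhibition above about 39% in either of two replicate wells at 20 µM, limit read from the data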;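 also: temperature-sensitive tim23-1 mutant grown at 25 °C; 0% = DMSO wells with yeast and 100% = medium wells without yeast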
Active calls of the source: *; u = inconclusive; x = no result shown. A selection: hits, their analogues and other compounds. The true share with any hit is near 4.5%.

SMILES	PfHsp90 yeast 2	TIM10 inh	tim10-1 inh	NALP3 yeast inh	tim23-1 inh	SKKanGAS inh	tim10-1 conf	TIM10 conf	tim23-1 confirm
Cc1cc(C)nc(/N=c2/ssnc2Cl)c1	x	77*	81*	44	91*	-5	83*	95*	68*
CN1C(=O)/C(=C/c2cc(N=Nc3ccccc3)ccc2O)SC1=S	29	36	51*	43	55*	34	41*	x	65*
Cc1cccc(/C(N)=N/OC(=O)CCC2CCCCC2)c1	-20	62*	50*	-20	64*	1	56*	75*	72*
CC(C)Cn1c(C(C)C)nc([N+](=O)[O-])c1Sc1ccc(Cl)cn1	x	23	37	3	48	6	x	x	x
Cc1cc(C(=O)N/N=C/C=C/c2ccccc2[N+](=O)[O-])c(C)o1	15	56*	45*	2	55*	-3	44*	41*	57*
O=[N+]([O-])c1cc(F)cc(F)c1Nc1ccc(F)cc1	-14	x	x	x	x	x	x	x	x
O=C(CNC(=O)c1ccc(Cl)cc1)NCc1ccccn1	-17	4	-16	16	13	x	x	x	x
CS(=O)(=O)Nc1ccc(C2=NN(C(=O)c3ccco3)C(c3ccco3)C2)cc1 (centres undefined)	2	-1	-6	18	7	5	x	x	x
O=C(NCCO)/C(=C\c1ccc([N+](=O)[O-])o1)NC(=O)c1ccccc1	7	1	12	9	3	0	x	x	x
CCOc1cc(C)c(C(C)C)cc1S(=O)(=O)n1cnc(C)c1	8	34	33	6	24	-9	x	x	x
Cc1nc2c(ccc3nc(NC(=O)C4CC4)sc32)s1	x	65*	53*	-32	68*	-4	54*	54*	71*
O=C(CNC(=O)c1ccccc1F)OCC(=O)c1ccc(Cl)s1	-7	12	11	0	7	-10	x	x	x
Cc1c(/C=C/C(=O)c2ccc(Cl)s2)cnn1C	x	48*	45*	-5	58*	2	36*	37*	47*
O=C(Cc1cnn(-c2ccccc2)c1)c1ccc(O)c(O)c1O	3	11	29	13	29	1	x	x	x
COC(=O)COc1ccc2c(=O)c(-c3ccccc3)coc2c1	-8	9	18	11	17	7	x	x	x
CNC(=O)c1c(NC(=O)C2=COCCO2)sc2c1CCC(C)C2 (centres undefined)	-25	31	51*	9	56*	x	23	x	50*
Nc1ccc2c(c1)C(=O)C(=O)c1ccccc1-2	14	94*	92*	33	73*	86*	92*	99*	69*
O=C(Cc1ccc(Br)cc1)c1ccc(O)cc1O	15	61*	58*	34	63*	6	66*	57*	53*
Oc1ccc(/C=C/c2nc(-c3ccccc3O)n(-c3ccccc3)n2)cc1	x	38	60*	-39	59*	38	51*	x	64*
COc1ccc(COC(=O)C2CCN(S(=O)(=O)c3ccc(C)cc3)CC2)cc1	3	-3	28	20	19	2	x	x	x
Cc1ccc(N=c2ssnc2Cl)cc1	93*	27	64*	18	66*	-6	63*	x	90*
COc1ccc(C(=O)O/N=C(\N)c2ccncc2)cc1OC	1	4	-12	7	0	-14	x	x	x
CN1CCN(c2ccccc2/C=C2/C(=O)Nc3ccccc32)CC1	-4	-11	18	28	20	0	x	x	x
Cc1ccc(C(=O)N/N=C\c2ccc([N+](=O)[O-])s2)cn1	-17	40*	49*	24	56*	5	42*	-32	58*
O=C1c2ccccc2C(=O)c2c([N+](=O)[O-])ccc(O)c21	-13	35	59*	10	59*	x	38*	x	69*
SMILES	PfHsp90 yeast 2	TIM10 inh	tim10-1 inh	NALP3 yeast inh	tim23-1 inh	SKKanGAS inh	tim10-1 conf	TIM10 conf	tim23-1 confirm
Cc1cc(Cl)c(S(=O)(=O)Nc2ccon2)cc1OCC(=O)NC1CCCCC1	11	8	0	-6	-5	-2	x	x	x
Cc1c(C#N)c(N=CN(C)C)c(C(=O)c2ccc(Br)cc2)n1-c1ccccc1	22	42*	41*	7	56*	-11	25	22	35
CC(=O)N1CCN(C(=O)COC(=O)/C=C/c2ccccc2[N+](=O)[O-])CC1	9	-6	-10	13	-10	x	x	x	x
Cc1nc(Nc2cccc(F)c2)c2oc3ccccc3c2n1	-10	5	44*	7	55*	-4	29	x	60*
CCC(=O)NC(c1cc(Cl)c2cccnc2c1O)C1CC1 (centres undefined)	4	10	40*	16	58*	x	19	x	58*
N#C/C(=C/c1ccc(N2CCCCCC2)o1)c1ccc(F)cc1	64	42*	62*	32	60*	65*	18	58*	69*
CN=Cc1sc2ccccc2c1O	-9	20	16	20	17	-4	x	x	x
Cc1ccn2c(CNCc3cnn(C)c3)c(C(=O)N3CCCCCC3)nc2c1	-4	3	-9	15	-5	-4	x	x	x
CCCc1[nH]nc2c1C(c1ccc(OC)cc1OC)C(C#N)=C(N)O2 (centres undefined)	-4	47*	44*	4	51*	1	36*	37*	50*
CCCC(=O)N(CCN1CCOCC1)c1nc2c(OC)ccc(C)c2s1	-21	3	10	17	1	1	x	x	x
O=C1NC[C@H](Cc2ccccc2)N(CC2CCN(CCCC3CCCC3)CC2)C1=O	15	x	x	x	x	x	x	x	x
Cc1nn(-c2ccccc2Cl)c(Cl)c1/C=N/Nc1nc2ccccc2s1	-13	9	6	-6	12	7	x	x	x
